The values below come from PubChem BioAssay.

Assay [1] is described as follows: polyglutamine-triggered caspase-3 activation inhibitors, cell-based (AID 1583). As to conditions: polyglutamine-induced caspase-3 activation, cell assay; stronger effect = higher value;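 tested at 10 µM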.
The nature of assay [2]: suppressors of polyQ aggregation in yeast, 75Q-TubU reporter (AID 1593). The conditions noted are these: Yeast 75Q polyglutamine aggregation reporter.
Assay [3] can be described thus: rescue of polyQ-huntingtin neuronal dysfunction in worms, whole organism, C. elegans mechanosensory neurons, N-terminal huntingtin (AID 1599). As to conditions: touch response, stronger effect = higher value.
Assay [4] can be described thus: inhibitors of mitochondrial cytochrome c release, biochemical, purified mitochondria (AID 1603).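 Note: mouse liver mitochondria challenged with calcium chloride; signal normalized to the plate average as 100%.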 As to conditions: stronger effect = lower value.
Assay [5] can be described thus: inhibitors of polyQ protein aggregation (AID 1604). As to conditions: polyglutamine-induced protein aggregation inhibition assay; stronger effect = higher value; tested at 2.5 µM.
Assay [6] in a line: enhancers of glutamate uptake in motor neurons, MN-1 cell line (AID 1612).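 Note: tested at 1 µM final; 0% = mean of DMSO vehicle wells on each plate; positive means more glutamate uptake than control and negative means less.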 The conditions noted are these: MN-1 motor neuron cells, stronger effect = higher value.
Assay [7] is described as follows: reducers of polyQ inclusions in PC12 cells, cell-based, NGF-treated PC12, GFPQ80 (AID 1614).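 Note: lower means fewer inclusions and 0 means no inclusions at all.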 The conditions noted are these: PC12 NGF-treated GFP-polyQ80 inclusion reduction.
The nature of assay [8]: suppressors of polyglutamine aggregation in yeast, 75Q-TubH (AID 1616). As to conditions: S. cerevisiae 75Q-TubH polyglutamine aggregation suppression; stronger effect = higher value.
In assay [9] the target is Mitogen-activated protein kinase 7 (Homo sapiens) (UniProt Q13164). The experiment in a line: ERK5 transactivation activators in reporter cells, primary screen, cell-based, HTS (AID 1508626;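 active = luciferase signal above three times the same-plate solvent-only control wells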;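 note: luciferase driven by Gal4-ERK5 fusion binding five Gal4 sites before minimal TATA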). The conditions noted are these: HeLa Gal4-ERK5 transactivation, 18 h, at 5 µM, stronger effect = higher value.
Assay [10] has as its target ATP-dependent translocase ABCB1 (Homo sapiens) (UniProt P08183). Put plainly: MDR1 (ABCB1) efflux transporter inhibition, cell-based (AID 377; in the data active = fluorescence slope change above about 50%). The conditions noted are these: MDR1-expressing cells, fluorescent substrate accumulation slope; stronger effect = higher value; concentration not given here.
Assay [11] in a line: human astrocyte viability loss, single and combined drugs, cytotoxicity control for chromothriptic childhood tumor combination screen, cell-based, BGB or cisplatin IC20 combos (AID 1671460; in the data active = inhibition above about 80%;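 note: cells exposed to compounds for 96 hours before viability readout; 0% = vehicle and 100% = killing control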). The conditions noted are these: Human astrocytes, drug combinations, stronger effect = higher value.
A short description of assay [12]: kinase inhibitors against Plasmodium liver-stage infection, cell-based, known kinase inhibitor set, luminescence, hepatoma host viability (AID 624392).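 Note: infected cells incubated roughly two days before readout.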 As to conditions: Plasmodium liver stage in hepatoma cells, luciferase luminescence, concentration not given here; liver cell % of control: measured here: host liver cell viability; parasite % of control: stronger effect = lower value.

Assay [13] is described as follows: hESC survival regulators, cell-based (AID 493140).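 Note: cells exposed to compounds for four days before counting.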 The conditions noted are these: human embryonic stem cell survival screen; stronger effect = higher value.
The nature of assay [14]: Cy5 fluorescence interference with SSB-bound oligo, artefact control for HCV NS3 helicase inhibitor project, biochemical, NIH Clinical Collection, E. coli SSB (AID 743268).
For assay [15], the system named is Hepatitis C virus NS3 helicase. Put plainly: HCV NS3 helicase inhibitors, primary screen, biochemical, fluorescence polarization, NIH Clinical Collection (AID 743270). As to conditions: NS3 helicase binding to Cy5-dT15 DNA, stronger effect = higher value, concentration not given here. A general note: Polarisation of emitted light reports the rotation of a fluorescent probe.

The target in assay [16] is Single-stranded DNA-binding protein (Escherichia coli (strain K12)) (UniProt P0AGE0). The experiment in a line: E. coli SSB displacement from DNA, counter-screen for HCV NS3 helicase inhibitor project, biochemical, fluorescence polarization, NIH Clinical Collection (AID 743271; in the data active = inhibition above about 28%). As to conditions: stronger effect = higher value, concentration not given here.
Assay [17] can be described thus: fluorescence interference in NS3h assay format, artefact control for HCV NS3 helicase inhibitor project, biochemical, NIH Clinical Collection (AID 743272).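 Note: HCV NS3 helicase with a Cy5 labelled single stranded DNA probe.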 The conditions noted are these: fluorescence interference counterscreen, stronger effect = lower value. In general terms: A counterscreen serves to expose hits that act by an unwanted route or on another target.
[18] abbreviates: measured here: combo with BGB IC20, at 0.5 µM.
The mark [19] stands for this setting: measured here: combo with cisplatin IC20, at 0.5 µM.

“And” between values parts separate entries of the source, which are not always exact repeats. Equal entries are not always repeated. Records with an inconclusive call do not appear. For some assays here: Measured potencies and affinities stand elsewhere. The source made the active and inactive calls. Unless noted, the rule behind the calls is not given here.

Chain of Mitogen-activated protein kinase 7 (Homo sapiens) (Q13164 whole entry, looked up, the tested form may be a part): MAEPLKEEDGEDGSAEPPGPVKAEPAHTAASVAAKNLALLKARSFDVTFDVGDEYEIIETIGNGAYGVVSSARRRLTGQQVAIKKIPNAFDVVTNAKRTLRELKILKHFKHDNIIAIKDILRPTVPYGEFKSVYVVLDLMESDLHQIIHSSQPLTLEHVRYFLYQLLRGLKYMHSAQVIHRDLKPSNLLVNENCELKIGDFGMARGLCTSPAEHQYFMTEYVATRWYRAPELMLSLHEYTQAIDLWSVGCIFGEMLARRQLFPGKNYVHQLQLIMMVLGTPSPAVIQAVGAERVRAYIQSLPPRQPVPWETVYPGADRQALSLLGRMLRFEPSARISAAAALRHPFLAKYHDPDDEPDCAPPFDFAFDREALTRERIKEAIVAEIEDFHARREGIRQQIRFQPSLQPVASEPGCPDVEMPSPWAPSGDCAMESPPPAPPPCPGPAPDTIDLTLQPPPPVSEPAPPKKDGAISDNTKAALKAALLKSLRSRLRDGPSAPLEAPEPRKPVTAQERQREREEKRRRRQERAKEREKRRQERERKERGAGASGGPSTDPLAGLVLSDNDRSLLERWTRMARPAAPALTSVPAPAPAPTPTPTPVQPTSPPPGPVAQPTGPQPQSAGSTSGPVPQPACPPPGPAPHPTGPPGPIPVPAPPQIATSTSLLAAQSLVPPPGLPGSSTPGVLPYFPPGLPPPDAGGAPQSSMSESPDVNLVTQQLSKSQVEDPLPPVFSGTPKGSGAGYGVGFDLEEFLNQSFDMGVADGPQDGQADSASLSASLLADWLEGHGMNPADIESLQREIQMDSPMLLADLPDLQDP
Chain of ATP-dependent translocase ABCB1 (Homo sapiens) (P08183 whole entry, looked up): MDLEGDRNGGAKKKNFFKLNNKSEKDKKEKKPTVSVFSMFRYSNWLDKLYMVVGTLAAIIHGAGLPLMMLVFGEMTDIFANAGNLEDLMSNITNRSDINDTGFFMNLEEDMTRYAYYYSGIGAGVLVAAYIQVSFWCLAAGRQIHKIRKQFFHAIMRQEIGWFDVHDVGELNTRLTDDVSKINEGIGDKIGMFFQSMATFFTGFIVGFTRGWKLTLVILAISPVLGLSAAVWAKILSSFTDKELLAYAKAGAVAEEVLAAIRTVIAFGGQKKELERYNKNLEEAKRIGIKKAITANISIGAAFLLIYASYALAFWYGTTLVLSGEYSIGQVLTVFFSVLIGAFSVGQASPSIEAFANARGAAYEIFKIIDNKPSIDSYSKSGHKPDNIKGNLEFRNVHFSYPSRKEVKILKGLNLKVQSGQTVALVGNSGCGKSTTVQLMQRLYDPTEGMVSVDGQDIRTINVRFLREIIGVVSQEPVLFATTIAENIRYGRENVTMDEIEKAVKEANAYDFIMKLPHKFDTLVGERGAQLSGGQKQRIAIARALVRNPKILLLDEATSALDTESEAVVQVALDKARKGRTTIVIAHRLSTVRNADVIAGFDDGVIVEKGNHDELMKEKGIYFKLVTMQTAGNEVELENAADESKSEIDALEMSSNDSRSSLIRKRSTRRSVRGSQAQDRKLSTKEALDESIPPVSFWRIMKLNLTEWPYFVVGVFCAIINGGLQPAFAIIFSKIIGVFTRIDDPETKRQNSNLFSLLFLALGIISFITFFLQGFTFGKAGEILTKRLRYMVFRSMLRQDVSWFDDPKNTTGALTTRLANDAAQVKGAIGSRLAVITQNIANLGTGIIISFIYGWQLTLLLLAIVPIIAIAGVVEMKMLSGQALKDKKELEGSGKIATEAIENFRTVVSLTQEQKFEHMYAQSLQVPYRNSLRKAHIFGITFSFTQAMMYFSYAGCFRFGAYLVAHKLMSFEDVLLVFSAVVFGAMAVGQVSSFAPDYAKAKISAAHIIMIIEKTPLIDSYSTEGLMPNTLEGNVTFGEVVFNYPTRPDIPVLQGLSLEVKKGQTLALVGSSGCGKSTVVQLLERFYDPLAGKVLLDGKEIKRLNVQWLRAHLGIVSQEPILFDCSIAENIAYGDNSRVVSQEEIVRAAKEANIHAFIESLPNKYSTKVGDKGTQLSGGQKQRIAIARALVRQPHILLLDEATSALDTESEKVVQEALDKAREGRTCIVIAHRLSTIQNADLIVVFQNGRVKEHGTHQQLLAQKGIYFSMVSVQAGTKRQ

Regarding `NC[C@H]1O[C@H](O[C@H]2[C@H](O)[C@@H](O[C@H]3O[C@H](CO)[C@@H](O)[C@H](N)[C@H]3O)[C@H](N)C[C@@H]2N)[C@H](O)[C@@H](O)[C@@H]1O`, the inhibition – broadly, the change of the read-out against control, counted positive when it falls – in assay [1] was 5.91%. Also, the score in assay [2] is 1.82. In addition, in assay [3], the rescue above control was -8.71. Moreover, the cytochrome c release ratio in [4] was 1. In [5], the inhibition of aggregation is 28.5%. In [6], the glutamate uptake change was found to be 2.43%. The compound also yielded an inclusion score in [7] of 2. For the same compound, the aggregation suppression score in assay [8] is 1.68. Also, the luciferase signal in [9] is 40 AU (inactive).
Turning to `CC(C)[N+]1(C)[C@@H]2CC[C@H]1CC(OC(=O)C(CO)c1ccccc1)C2` (stereo not given in full), the fluorescence slope change in assay [10] was 52.9% (active). In addition, the luciferase signal in assay [9] is 44 AU (inactive).
As for `CCOC(=O)NCCCC(=O)NCCc1ccccc1`, the inhibition in assay [11] (at 0.5 µM) was 6.08% (inactive) and 5.44% (inactive); in assay [11] (setting [18]), 1.7% and -5.49%; in assay [11] (setting [19]), 7.7% and 23%.
Regarding `C[C@@]1(c2nc3c(C(N)=O)cccc3[nH]2)CCCN1`, the inhibition was -5.3% (inactive) and -11.3% (inactive) in assay [11] (at 0.5 µM); -6.99% and -18.5% in assay [11] (setting [18]); -13.8% and -3.66% in assay [11] (setting [19]).
For the compound `Cc1ccc(NC(=O)c2ccc(CN3CCN(C)CC3)cc2)cc1Nc1nc(-c2cccnc2)cs1`, in [12], the liver cell % of control was 46.6% and 78.6% and 98.8%; the parasite % of control is 29.5% (inactive) and 24.2% (inactive) and 36% (inactive).
With `CC1(C)S[C@@H]2[C@H](NC(=O)[C@H](NC(=O)N3CCNC3=O)c3ccccc3)C(=O)N2[C@H]1C(=O)O`, the luciferase signal in assay [9] was 60 AU (inactive).
Take `CCOC(=O)O[C@]1(C(=O)COC(=O)CC)CC[C@H]2[C@@H]3CCC4=CC(=O)C=C[C@]4(C)[C@H]3[C@@H](O)C[C@@]21C`: the survival in assay [13] is 5.17 (inactive).
For `C[C@]12CC[C@@H]3c4ccc(OS(=O)(=O)O)cc4CC[C@H]3[C@@H]1CCC2=O`, the survival in assay [13] is 5.67 (inactive). The fluorescence ratio was 1.03 (inactive) in assay [14] and 1.01 (inactive) in assay [17]. Further, the inhibition in [15] is -1.09% (inactive); in assay [16], -2.76% (inactive). Besides, the luciferase signal in assay [9] is 76 AU (inactive).
As for `CO[C@H]1C[C@H](O[C@H]2[C@H](C)[C@@H](O[C@@H]3O[C@H](C)C[C@H](N(C)C)[C@H]3OC(C)=O)[C@@H](C)C[C@@]3(CO3)C(=O)[C@H](C)[C@@H](OC(C)=O)[C@@H](C)[C@@H](C)OC(=O)[C@@H]2C)O[C@@H](C)[C@@H]1OC(C)=O`, in assay [9], the luciferase signal is 232 AU (inactive).
Regarding `CO[C@@]1(NC(=O)C2SC(=C(C(N)=O)C(=O)O)S2)C(=O)N2C(C(=O)O)=C(CSc3nnnn3C)CS[C@@H]21` (stereo not given in full), the survival in assay [13] was 11.4 (inactive).
Regarding `C[C@@H]1CCC[C@H](C)N1NC(=O)c1ccc(Cl)c(S(N)(=O)=O)c1`, in assay [10], the fluorescence slope change was 11.3% (inactive). Further, the luciferase signal in assay [9] was 100 AU (inactive).
In the case of `O=C(NCC1(c2nc(-c3ccccc3)cs2)CCOCC1)c1cccc(-c2noc(C(F)(F)F)n2)c1`, the inhibition is -27.1% (inactive) and -7.2% (inactive) in assay [11] (at 0.5 µM); -8.11% and -1.8% in [11] (setting [18]); -58.3% and -12.6% in [11] (setting [19]).
Take `NCc1ccccc1CC(=O)N[C@@H]1C(=O)N2C(C(=O)O)=C(CSc3nnnn3CC(=O)O)CS[C@H]12`: in assay [13], the survival was 7.42 (inactive).
